Reference: PubChem BioAssay (NCI)
This is part of a sample that, as a whole, favours compounds with a hit. Of some 79,000 tested, about 15% had one in any assay. Active and inactive are the calls of the source. Rule as the data show it: active = growth inhibition above about 70%; inactive = the rest.

What was measured:
[1] = NCI Yeast Anticancer Drug Screen. Data for the wt1 strain (AID 149);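 also: 0% = growth of vehicle-treated wt1 cultures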; conditions: S. cerevisiae wt1 strain (SPY 50644) growth inhibition, hits give high values
How it was run: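 Measured: growth of wt1 yeast under compound versus vehicle treatment, reported as inhibition.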

[2] = NCI Yeast Anticancer Drug Screen. Data for the rad50EPP+ strain (AID 151);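 also: 0% = growth of vehicle-treated control cultures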; conditions: S. cerevisiae rad50 mutant strain, hits give high values
How it was run: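 Vehicle-normalised growth inhibition; rad50EPP+ yeast strain, altered in DNA damage repair, compound-treated.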

[3] = NCI Yeast Anticancer Drug Screen. Data for the mgt1 strain (AID 153); conditions: S. cerevisiae mgt1 mutant growth inhibition, hits give high values
How it was run: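 Vehicle-normalized growth inhibition is determined in mgt1 yeast, a strain selected for a defined alteration in DNA repair or cell cycle control.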

[4] = NCI Yeast Anticancer Drug Screen. Data for the rad50 strain (AID 155);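 also: 0% = growth of vehicle-only cultures of the same strain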; conditions: S. cerevisiae rad50 strain growth inhibition, hits give high values
How it was run: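 Growth of the mutant yeast was measured after compound exposure and referenced to vehicle-treated cultures.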

[5] = NCI Yeast Anticancer Drug Screen. Data for the mec2-1 strain (AID 157); conditions: S. cerevisiae mec2-1 strain, hits give high values
How it was run: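 Mutant yeast (mec2-1) grown with compound; growth inhibition relative to vehicle control reported.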

[6] = NCI Yeast Anticancer Drug Screen. Data for the rad14 strain (AID 159);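 also: 0% = growth of vehicle-treated control cultures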; conditions: S. cerevisiae rad14 strain growth inhibition, hits give high values
How it was run: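 Here, inhibition of yeast growth was measured after compound exposure, using a strain with a genetic defect in DNA damage repair and vehicle-treated cultures as the reference.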

[7] = NCI Yeast Anticancer Drug Screen. Data for the sgs1 mgt1 strain (AID 161);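 also: 0% = growth of cultures given vehicle only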; conditions: S. cerevisiae sgs1 mgt1 strain, hits give high values
How it was run: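 Growth of a repair-deficient yeast mutant was monitored after compound treatment and expressed as inhibition relative to vehicle-treated cultures.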

[8] = NCI Yeast Anticancer Drug Screen. Data for the CLN2oe strain (AID 163);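 also: 0% = growth of vehicle-only control cultures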; conditions: S. cerevisiae CLN2oe strain, hits give high values
How it was run: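 Compounds are applied to yeast harbouring a defined cell-cycle control change; reduced growth compared with vehicle-treated controls gives the value.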

[9] = NCI Yeast Anticancer Drug Screen. Data for the cln2 rad14 strain (AID 165);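 also: 0% = growth equal to vehicle treated cultures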; conditions: S. cerevisiae cln2 rad14 strain, hits give high values
How it was run: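 Readout is yeast growth inhibition versus vehicle-treated controls, using a strain with cln2 and rad14 alterations exposed to compound.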

[10] = NCI Yeast Anticancer Drug Screen. Data for the bub3 strain (AID 167); conditions: S. cerevisiae bub3 mutant strain, hits give high values
How it was run: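 Whole-cell yeast assay. The mutant strain was incubated with compounds, and growth inhibition was determined by comparison with vehicle-treated cells.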

[11] = NCI Yeast Anticancer Drug Screen. Data for the wt2 strain (AID 169);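 also: 0% = growth of vehicle-treated yeast cultures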; conditions: S. cerevisiae wt2 strain growth inhibition, hits give high values
How it was run: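 Against vehicle-treated controls, the growth of yeast exposed to each compound was compared, and the inhibition was recorded.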

[12] = NCI Yeast Anticancer Drug Screen. Data for the mlh1 strain (AID 171);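 also: 0% = growth of vehicle-treated control cultures of the same strain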; conditions: S. cerevisiae mlh1 strain growth inhibition, hits give high values
How it was run: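 Measured: yeast growth. Reference: vehicle-treated controls. Organism: strain with a defined alteration affecting DNA damage repair or cell cycle control, treated with compound.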

[13] = NCI Yeast Anticancer Drug Screen. Data for the sgs1 strain (AID 173);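 also: 0% = growth of vehicle-only control cultures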; conditions: S. cerevisiae sgs1 mutant, hits give high values
How it was run: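 Each compound was added to cultures of the altered yeast strain. Growth was recorded, and inhibition was derived by comparison with vehicle controls.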

[14] = NCI Yeast Anticancer Drug Screen. Data for the mlh1 rad18 strain (AID 175); conditions: S. cerevisiae mlh1 rad18 strain growth inhibition, hits give high values
How it was run: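 Genetically defined yeast (DNA repair-deficient) exposed to compounds; growth inhibition determined relative to vehicle.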

[15] = NCI Yeast Anticancer Drug Screen. Data for the rad18 strain (AID 177); conditions: S. cerevisiae rad18 mutant growth inhibition, hits give high values
How it was run: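 Vehicle-treated cultures served as the baseline for scoring compound-induced growth inhibition in DNA-repair-mutant yeast.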

[16] = NCI Yeast Anticancer Drug Screen. Data for the rad52 strain (AID 147);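 also: 0% = growth of vehicle-treated control cultures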; conditions: S. cerevisiae rad52 mutant growth inhibition, hits give high values
How it was run: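 The repair-mutant yeast strain was incubated with compounds, then growth was read and inhibition derived relative to vehicle.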

[17] = at 5.0 µM (retest, dose inferred, filed as 0.5)
[18] = at 50.0 µM (retest, dose inferred, filed as 5.0)

Measured: growth inhibition

CN(CC(=O)O)c1ccc(/C=C/c2ccnc3ccccc23)cc1
active: [2]; at 100.0 µM 83% | [7]; [18] 80% | [14]; [18] 88% | [15]; at 33.0 µM 78% | [15]; at 100.0 µM 91%
inactive: [1]; at 1.2 µM -2% | [1]; at 3.7 µM -3% | [1]; at 11.0 µM -4% | [1]; at 33.0 µM -8% | [1]; at 100.0 µM -6% | [2]; at 1.2 µM -9% | [2]; at 3.7 µM 3% | [2]; at 11.0 µM 8% | [2]; at 33.0 µM 35% | [3]; at 1.2 µM 0% | [3]; at 3.7 µM 0% | [3]; at 11.0 µM -2% | [3]; at 33.0 µM -2% | [3]; at 100.0 µM 39% | [4]; at 1.2 µM -1% | [4]; at 3.7 µM -1% | [4]; [17] 23% | [4]; at 11.0 µM 2% | [4]; at 33.0 µM 11% | [4]; [18] 24% | [4]; at 50.0 µM 14.7% | [4]; at 100.0 µM 31% | [5]; at 1.2 µM -5% | [5]; at 3.7 µM -4% | [5]; [17] 6% | [5]; at 11.0 µM -5% | [5]; at 33.0 µM -3% | [5]; [18] 12% | [5]; at 50.0 µM 33.5% | [5]; at 100.0 µM 16% | [6]; at 1.2 µM -3% | [6]; at 3.7 µM -5% | [6]; at 11.0 µM -2% | [6]; at 33.0 µM 6% | [6]; at 100.0 µM 32% | [7]; [17] 5% | [7]; at 50.0 µM 59.2% | [8]; at 1.2 µM -3% | [8]; at 3.7 µM -4% | [8]; at 11.0 µM -9% | [8]; at 33.0 µM -15% | [8]; at 100.0 µM -12% | [9]; [17] -2% | [9]; [18] 22% | [9]; at 50.0 µM -46.4% | [10]; at 1.2 µM -3% | [10]; at 3.7 µM -4% | [10]; [17] 6% | [10]; at 11.0 µM -5% | [10]; at 33.0 µM -8% | [10]; [18] 20% | [10]; at 50.0 µM 51.9% | [10]; at 100.0 µM 12% | [11]; at 1.2 µM -4% | [11]; at 3.7 µM -4% | [11]; at 11.0 µM -5% | [11]; at 33.0 µM -3% | [11]; at 100.0 µM 37% | [12]; at 1.2 µM -1% | [12]; at 3.7 µM 2% | [12]; at 11.0 µM 3% | [12]; at 33.0 µM 7% | [12]; at 100.0 µM 41% | [13]; at 1.2 µM -2% | [13]; at 3.7 µM 0% | [13]; at 11.0 µM 4% | [13]; at 33.0 µM 22% | [13]; at 100.0 µM 65% | [14]; [17] 30% | [14]; at 50.0 µM 50.4% | [15]; at 1.2 µM 1% | [15]; at 3.7 µM 5% | [15]; at 11.0 µM 10%

Cc1cccc2c1N=C(C(F)(F)F)CC2=O
inactive: [16]; at 1.2 µM 4% | [16]; at 3.7 µM 7% | [16]; at 11.0 µM 10% | [16]; at 33.0 µM 20% | [16]; at 100.0 µM 46% | [2]; at 1.2 µM 2% | [2]; at 3.7 µM 3% | [2]; at 11.0 µM 10% | [2]; at 33.0 µM 33% | [2]; at 100.0 µM 48% | [4]; at 1.2 µM 9% | [4]; at 3.7 µM 15% | [4]; [17] -120% | [4]; at 11.0 µM 23% | [4]; at 33.0 µM 24% | [4]; [18] 9% | [4]; at 50.0 µM 43.7% | [4]; at 100.0 µM 46% | [5]; at 1.2 µM 2% | [5]; at 3.7 µM 1% | [5]; [17] -43% | [5]; at 11.0 µM -5% | [5]; at 33.0 µM 9% | [5]; [18] 40% | [5]; at 50.0 µM 35% | [5]; at 100.0 µM 54% | [6]; at 1.2 µM 3% | [6]; at 3.7 µM -5% | [6]; at 11.0 µM 0% | [6]; at 33.0 µM 7% | [6]; at 100.0 µM 39% | [7]; [17] -44% | [7]; [18] 65% | [7]; at 50.0 µM 45% | [8]; at 1.2 µM -5% | [8]; at 3.7 µM -3% | [8]; at 11.0 µM 3% | [8]; at 33.0 µM 8% | [8]; at 100.0 µM 43% | [9]; [17] -49% | [9]; [18] 45% | [9]; at 50.0 µM 49.6% | [10]; at 1.2 µM -2% | [10]; at 3.7 µM -2% | [10]; [17] -61% | [10]; at 11.0 µM -1% | [10]; at 33.0 µM 1% | [10]; [18] 33% | [10]; at 50.0 µM 25% | [10]; at 100.0 µM 37% | [11]; at 1.2 µM -2% | [11]; at 3.7 µM -2% | [11]; at 11.0 µM -1% | [11]; at 33.0 µM 6% | [11]; at 100.0 µM 40% | [12]; at 1.2 µM -1% | [12]; at 3.7 µM 2% | [12]; at 11.0 µM 1% | [12]; at 33.0 µM 8% | [12]; at 100.0 µM 38%
